Measured values from PubChem BioAssay (NCI).
About 83,000 compounds went through this panel and 20% of them were active in at least one assay; those are over-represented in the sample as a whole.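 Values shown are percent growth following 48 h exposure of cells in 96-well plates to a single concentration of compound; below 10 was considered active.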 Values without a mark were called inactive. The source made the active and inactive calls.

system: HL-60(TB) leukemia; assay: NCI-60 one-dose screen, 48 h (100 = growth as untreated, 0 = no growth, -100 = all killed); conditions: 10 µM unless noted

| Compound | growth |
| --- | --- |
| CC(C)C(=O)Cc1cnccn1 | 134% |
| CCC(=O)NC1=C(Cl)C(=O)C(NC(=O)CC)=C(Cl)C1=O | -51.1% (active) |
| COC1=CC(=O)C(OC)=C(OC)C1=O | 61.4% |
| CC(C)CCN(CCCNc1c2c(nc3cc(Cl)ccc13)CCCC2)CCC(C)C | 70.4% |
| O=c1c2c3c(sc2n2c(-c4cc(-c5ccccc5)no4)nnc2n1Cc1ccccc1)CCCC3 | 72.8% |
| COc1cccc(C(c2cc3c(cc2O)OCO3)N2CCOCC2)c1OC (stereo not given) | 97.1% |
| CCCCCCCCCCC(CN(CC)CC)C(O)c1ccccc1 (stereo not given) | 44.7% |
| CN1C2CCC1/C(=C\c1ccc(Cl)cc1)C(=O)/C2=C/c1ccc(Cl)cc1 | 20.3% |
| COc1cc(C)ccc1Oc1nc(Nc2ccc(N3CCOCC3)cc2)ncc1NC(=O)Nc1cc(C(F)(F)F)cc(C(F)(F)F)c1 | 42.4% |
| Cc1ccc(N2C3c4ccccc4N(S(=O)(=O)c4ccc(C)cc4)C2c2ccccc2N3S(=O)(=O)c2ccc(C)cc2)cc1 | 80.5% |
| Cc1c(NCc2nnc3n(Cc4ccccc4)c(=O)c4c5c(sc4n23)CCCC5)c(=O)n(-c2ccccc2)n1C | 80% |
| O=c1cc(CSc2nnc(SCc3cc(=O)oc4c3ccc3ccccc34)o2)c2ccc3ccccc3c2o1 | 97.8% |
| COc1cc2c(cc1-c1c(C)noc1C)ncc1nc(C3CCCCC3)n(C3CCC(OC(F)F)CC3)c12 (stereo not given) | -25.1% (active) |
| O=C(/C(=C/c1ccc([N+](=O)[O-])cc1)SCc1ccccc1)c1ccc(Cl)cc1 | 74.4% |
| N#Cc1c(N)nc(Cl)c(C#N)c1C(=O)c1ccccc1 | 6.29% (active) |
| Cc1csc(Nc2nc(-c3ccc(Cl)cc3)nc(C(Cl)(Cl)Cl)n2)n1 | 69.3% |
| Cn1cc(-c2nc3c(F)cc4[nH]ncc4c3c3c2CCCC3)c(C(F)F)n1 | 10.8% |
| CC1(C)C(O)NC(Cl)=C(C#N)C1(C#N)C#N (stereo not given) | 114% |
| CCC(=O)Oc1cc(Cl)c(Cl)cc1Cl | 106% |
| O=C1NC(=O)/C(=C/c2c(-c3ccccc3)nc3sc(COc4ccccc4)nn23)S1 | 91.1% |

| Compound | growth |
| --- | --- |
| O=c1cc(-c2ccccc2)[nH]c2ncc(-c3ccc(F)cc3)n12 | 18.9% |
| CCOc1ccc2nc(SCc3nc4n(n3)S(=O)(=O)c3ccccc3N4C)sc2c1 | 12.9% |
| COc1cc(N2C(=O)[C@H](c3ccccc3)C2c2ccc(SC)cc2)cc(OC)c1OC (stereo not given in full) | -45.7% (active) |
| COc1ccc(-c2csc(NC(=O)Nc3nc(-c4ccc(OC)cc4)cs3)n2)cc1 | 80.6% |
| CC(=O)n1c(-c2ccc(Cl)c(Cl)c2)cn(-c2ccc(Cl)cc2)c1=O | 64.8% |
| COc1ccc(Cn2c(Br)c3c(c2Br)-c2nc(N)sc2CC3)cc1 | -16% (active) |
| CC(C)OP(=O)(CCC(=O)c1c[nH]c2ccccc12)OC(C)C | 92.2% |
| O=C(/C=C/c1cc2ccccc2[nH]c1=O)c1ccc(O)cc1 | 16% |
| COC(=O)c1ccc2cc(OC)c(OC)cc2c1 | 94.8% |
| O=[N+]([O-])c1ccc(N2c3ccncc3Sc3ccncc32)cc1 | 102% |
| O=C1/C(=C\c2ccc(F)cc2)CN(C(=O)c2ccccc2)C/C1=C\c1ccc(F)cc1 | 25.6% |
| COc1ccc(-c2nc(SC(C)C)nc(NNC(N)=O)c2C#N)cc1 | 80.3% |
| CCOC(=O)CNC1=C(Cl)C(=O)N(Cc2ccc(Cl)cc2)C1=O | 105% |
| O=C(c1c[nH]c2ccccc12)c1n[nH]c(=S)n1-c1cccc(Br)c1 | 88.8% |
| CCN(CC)CCN1c2nc3ccccc3cc2Sc2cc3ccccc3nc21 | -21.1% (active) |
| N#Cc1c(-c2cccc(Cl)c2)cc(-c2cccc(Cl)c2)[nH]c1=O | -11.9% (active) |
| CC(C)C1=CC2=C(C=O)C[C@@H]3[C@](C)(CCC[C@@]3(C)C(=O)OCC#CCN3CCCC3)[C@H]2CC1 | 54.5% |
| O=[N+]([O-])c1ccc(N/N=C(\C(=N/Nc2ccc([N+](=O)[O-])cc2[N+](=O)[O-])c2ccccc2)c2ccccc2)c([N+](=O)[O-])c1 | 80.5% |
| C/C(=C(/c1ccc(Cl)cc1)c1ccc(OCCN2CCCCC2)cc1)c1ccccc1 | 61.8% |
| CC[C@]12C=CCN3CC[C@@]4(c5ccc(OC)cc5N(C)[C@H]4[C@@](O)(C(=O)OC)[C@@H]1OC(=O)CCC(=O)O[C@H]1CC[C@H]4[C@@H]5CCC6=CC(=O)CC[C@@H]6[C@H]5CC[C@]14C)[C@@H]32 | -37.9% [100 µM] (active) |
